# From PubChem BioAssay AID488857 (Sanford-Burnham Center for Chemical Genomics, 2010)
# Screen size: about 1,400 compounds; about 560 (40%) were called active. So high a share suggests a set chosen from earlier hits. This is one part of the list. Unmarked numbers belong to inactive results.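 Rule for the calls: active = mean inhibition over duplicate tests at 10 µM above 50%; inactive = the rest.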
# Assay: ASC/caspase-1 reporter retest in S. cerevisiae at one dose, specificity check for NALP1 project (AID 488857)
# Details: S. cerevisiae ASC/Caspase-1, beta-galactosidase luminescence, 24 h; at 10 µM; stronger effect = higher value
row,Structure (SMILES),inhibition
1,O=[N+]([O-])c1ccc(NC(=S)NCCc2ccc(F)cc2)cc1,96.3% (active)
2,CCOc1ccccc1N/C=C(\C#N)c1nc2ccccc2n1C,26.1%
3,O=C(N/N=C/c1ccc2nccnc2c1)c1ccccc1O,36%
4,O=C(NCCc1csc(-c2ccccc2)n1)c1ccc(Br)o1,62.4% (active)
5,CNCc1ccccc1Sc1cc(O)ccc1O,24.2%
6,Cc1ccc(C(=O)O)cc1N=Cc1cc(Br)cc(Br)c1O,83.5% (active)
7,O=C(c1ccc(COc2ccccc2Br)cc1)N1CCCCC1,52.2% (active)
8,COc1ccccc1OCC(=O)NCCSCc1cccc(Cl)c1,61.4% (active)
9,O=C1C2C3C=CC(C2C(=O)N1CCCO)C1C2C(=O)N(CCCO)C(=O)C2C31 (stereo unspecified),40.4%
10,O=[N+]([O-])c1cccc(CNc2ccc3c(c2)CCC3)c1,59.6% (active)
11,CCCN(CCC)C(=O)Cn1c(=O)n(CCCCC(=O)NCc2ccco2)c(=O)c2ccccc21,49%
12,Cc1c(N)c(C(C)(C)C)cc(C(C)(C)C)c1[N+](=O)[O-],35.1%
13,OCCN(CCO)c1ncnc2c1oc1ccc(Br)cc12,29.6%
14,COc1cc(OC)c(-c2nnc(-c3ccc(OC)c(OC)c3OC)o2)cc1OC,31%
15,CCCc1nc2ccc(NC(=O)c3ccco3)cc2c(=O)n1Cc1ccccc1Cl,40.2%
16,O=c1c(F)cn(C2CCCO2)c(=O)n1Cc1c(F)cccc1Cl (stereo unspecified),33.2%
17,Cc1ccc(/C=N/NC(=O)c2ccc3nc[nH]c3c2)o1,47.4%
18,CC1CCCN(CCCOc2ccc(Cl)cc2Br)C1 (stereo unspecified),64.8% (active)
19,COC(=O)CCn1nnc(-c2ccc(C(C)C)cc2)n1,41.2%
20,CN1CCN(C2=C(Cl)C(=O)N(CCc3ccccc3)C2=O)CC1,47.1%
21,COc1ccc(C2NCCc3c2[nH]c2ccccc32)cc1CSc1nc2ccccc2s1 (stereo unspecified),50% (active)
22,COc1ccc(/C=C\c2onc(C)c2S(=O)(=O)N2CCC(C(=O)NCc3ccco3)CC2)cc1,42%

row,Structure (SMILES),inhibition
1,COc1ccccc1-c1nnc2sc(COc3ccc(Cl)cc3)nn12,56.9% (active)
2,CCN(CC)C1CC(=O)N(c2cccc(C)c2)C1=O (stereo unspecified),58% (active)
3,C#C[C@]1(O)CC[C@H]2[C@@H]3CCc4cc(O)ccc4[C@H]3CC[C@@]21C,79.5% (active)
4,S=C(NCCc1ccccc1)Nc1ccc(Br)cc1,90.7% (active)
5,CC(C)CC(=O)c1c[nH]c(C(=O)NCc2cccs2)c1,38.2%
6,Cc1cccc(C(=O)NNC(=O)CN2C(=O)c3ccccc3C2=O)c1,32.6%
7,O=C(/C=C/c1c[nH]c2ccccc12)c1ccccc1,86.5% (active)
8,COc1cccc(NC2=C(Cl)C(=O)OC2OC(=O)c2ccco2)c1 (stereo unspecified),38.3%
9,O=C1c2ccccc2C(=O)c2cc(NC(=O)C3CC3)ccc21,51.6% (active)
10,CCCCn1cnc2c1c(=O)[nH]c(=O)n2CCCC,7.55%
11,Cn1c(=O)c([N+](=O)[O-])c(-n2cnc3ccccc32)c2ccccc21,14.3%
12,CCCCCOc1ccc(Cn2ccnc2)cc1[N+](=O)[O-],64% (active)
13,Cc1ccccc1-c1ccc(C(=O)Nc2cccc(F)c2)o1,56.5% (active)
14,CCC(C(=O)NCc1ccco1)N(C(=O)CNS(=O)(=O)c1ccccc1)c1ccc(OC)cc1 (stereo unspecified),32.8%
15,O=C(COc1ccc(Br)cc1Br)NC(=S)Nc1cccc(CO)c1,59.8% (active)
16,CCOC(=O)c1c(/N=C/c2cc(OC)cc([N+](=O)[O-])c2O)sc(C)c1C,65.7% (active)
17,N#CC(C#N)=c1ccc2c(c1)N1C3=C(CCCC3)CC3CCCCC31N=2 (stereo unspecified),8.35%
18,COC(=O)c1ccccc1NC(=O)N1CCN(C/C=C/c2ccccc2)CC1,42.6%
19,CCOC(=O)C1CCCCN1Cc1cccc(F)c1 (stereo unspecified),27.4%
20,O=C(c1cccc([N+](=O)[O-])c1)n1nc(-c2ccccc2)nc1NCc1ccccc1,49.2%
21,CCOC(=O)c1ccc(NC(=O)CC2Sc3ncnn3C2=O)cc1 (stereo unspecified),64.7% (active)
22,N#CCc1c(C#N)c(N)nc(N2CCN(Cc3ccc4c(c3)OCO4)CC2)c1C#N,37.5%

row,Structure (SMILES),inhibition
1,CN1CCN(S(=O)(=O)c2ccc(Br)c3nsnc23)CC1,45.2%
2,Cc1c(C(=O)N2CCOCC2)[nH]c2ccc(OCc3ccccc3)cc12,42.6%
3,C/C(=N/NC(=O)c1nnn(-c2nonc2N)c1COc1ccccc1)c1ccc(O)cc1,27.6%
4,CCN(CC)c1ccc(NC(=O)Cn2cc3c(n2)CCC(C)C3)c(C)c1 (stereo unspecified),51.1% (active)
5,CCCCC(CC(O)COCCC)c1n[nH]c(=S)n1-c1ccccc1 (stereo unspecified),42%
6,O=CC1=C(c2ccccc2)Oc2ccccc2O1,93.3% (active)
7,Cc1nc2cc(-c3ccc(Cl)cc3)nn2c(C)c1CCC(=O)NC(C)c1ccc2c(c1)OCCO2 (stereo unspecified),49%
8,COc1cc(/C=N/n2cnnc2)ccc1OCc1ccc(C)cc1,48.5%
9,CC1=CC(C)(C)Nc2ccc(OC(=O)C(C)N3C(=O)c4ccccc4C3=O)cc21 (stereo unspecified),39.1%
10,CC(C)c1ccc(-c2c(C#N)c(N)nc3c2CCCCC3)cc1,23.8%
11,CSCCNC(C)=O,17%
12,CCCN1CCN(CCCNC(=O)CCNC(=O)Cn2ccc3ccccc3c2=O)CC1,35.4%
13,CCOC(=O)c1c(C)n(C)c2ccc(OC)c(NC(=O)CN3CCN(C4CCCCC4)CC3)c12,21.6%
14,Cc1nc(-c2ccccc2)sc1C(=O)CSc1ccccc1,46.5%
15,O=C(N1CCN(c2ccccn2)CC1)C(Cl)(Cl)Cl,63.7% (active)
16,S=C(NC1CCCCC1)NN(c1ccccc1)c1ccccc1,53.4% (active)
17,Clc1ccc(C2=NNC(=NCc3ccc4c(c3)OCO4)SC2)cc1,33.4%
18,CN(C)CCN(C(=O)/C=C/c1cccs1)c1nc2ccc(F)cc2s1,72% (active)
19,CC(C)(CN1CCN(Cc2ccccc2)CC1)NS(=O)(=O)c1ccc(Cl)cc1,41.8%
20,CCCN(Cc1nc(-c2ccc(Cl)cc2)no1)CC1CCCO1 (stereo unspecified),54.2% (active)
21,Clc1ccc2oc3c(Cl)ncnc3c2c1,29.9%
22,COC(=O)/C=C/C(=O)N1CCN(c2cccc(Cl)c2)CC1,62.8% (active)

row,Structure (SMILES),inhibition
1,COC(=O)N/N=C/c1ccc(OC(=O)c2ccco2)c(OC)c1,30.8%
2,CCCCN(C)CCC(=O)Nc1ccc(Cl)cc1,39.2%
3,CSc1ccc(/C=C/C(=O)c2ccc(O)cc2)cc1,81.2% (active)
4,Nc1ccc(C(=O)c2cccs2)cc1,54.2% (active)
5,CCOC(=O)C1CCCCN1Cc1ccc(F)c(Br)c1 (stereo unspecified),40.2%
6,CCOc1ccc(N2C(=O)CC(N)C2=O)cc1 (stereo unspecified),70% (active)
7,CCC(Cc1ccccc1)NC(=O)C1CCN(S(=O)(=O)c2c(C)noc2C)CC1 (stereo unspecified),28.6%
8,O=C1CC(c2cccc(Cl)c2)CC(O)=C1C=Nc1cccc(Cl)c1 (stereo unspecified),53.5% (active)
9,C=CCc1ccc(OCCCOc2ccc(C)cc2OC)c(OC)c1,31.8%
10,COc1ccc(C(C)C)cc1S(=O)(=O)n1cnc(C)c1,42.7%
11,O=c1oc2ccccc2nc1/C=C(O)/C=C/c1ccc(F)cc1,47.2%
12,CC(=O)NS(=O)(=O)c1ccc(NC(=O)CSc2ccccc2)cc1,18.9%
13,COc1ccccc1N1CCN(CCCCOc2cccc3ccccc23)CC1,63.3% (active)
14,Cc1ccc2nc(NC(=O)c3ccc4ncsc4c3)sc2c1,12.6%
15,CCSc1nnc(-c2cnn(-c3ccccc3)c2-n2cccc2)n1C,34.5%
16,O=C1C=CC(=O)N1CCCCCCN1C(=O)C=CC1=O,73.7% (active)
17,O=C(NC(=S)Nc1cccnc1)c1cc2ccccc2o1,69.7% (active)
18,CC1(C)COC(/C=C/c2ccc([N+](=O)[O-])cc2)=N1,83.1% (active)
19,COc1cccc(CNc2ccc3c(c2)CCC3)c1,30.4%
20,Cc1nnc(-c2ccccc2)o1,39.7%
21,COc1ccccc1/C=N\N=C(\N)c1ccccn1,48.5%
22,N#C/C(=C/c1cccs1)c1nc2ccccc2[nH]1,98.2% (active)

row,Structure (SMILES),inhibition
1,c1ccc(-c2cccc(-c3ccccn3)n2)nc1,97.2% (active)
2,Oc1c(Br)cc(Br)cc1C=Nc1cccnc1,54.1% (active)
3,COc1cc(/C=C2\SC(=Nc3ccc(F)cc3)N(c3ccc(F)cc3)C2=O)ccc1OCC(=O)O,31.9%
4,Cc1ccc2nc(Cl)c(C3CC(c4cccs4)=NN3C(=O)CCCC(=O)O)cc2c1 (stereo unspecified),30.2%
5,CSCc1ccc(C(=O)Nc2cc(C)cc(C)c2)cc1,82.3% (active)
6,CCn1nccc1C(=O)Nc1ccc(Cl)cn1,34.9%
7,COc1ccc(C(CCNCc2ccccc2F)c2ccc(F)cc2)cc1 (stereo unspecified),45.1%
8,O=C(COC(=O)C1(c2ccccc2F)CCCC1)N1CCOCC1,27.1%
9,Cc1ccc(/C(COc2ccccc2O)=N\O)cc1,47.8%
10,CCOC(=O)c1nn(-c2ccc(C)cc2)cc1C(=O)c1ccccc1,64.8% (active)
11,CCOCCCn1c(=NC(C)=O)c(C(=O)OCC)cc2c(=O)n3ccccc3nc21,19.2%
12,CC1CCN(CCOc2ccc(OCc3ccccc3)cc2)CC1,59.3% (active)
13,Nc1[nH]c(=O)ncc1F,81.2% (active)
14,Cn1nc(NC(=O)C(C)(C)C)c2c(F)cccc21,23.4%
15,O=C(CCc1nc2ccccc2s1)Nc1ccccc1,80.2% (active)
16,O=C(Nc1nc2ccccc2s1)C1c2ccccc2Oc2ccccc21,39.3%
17,Cc1cc(N2CCOCC2)ccc1/C=C\[N+](=O)[O-],56.6% (active)
18,CCN(CC)S(=O)(=O)c1ccc2oc(C(=O)NC3CCCc4ccccc43)c(C)c2c1 (stereo unspecified),23.3%
